High-throughput results as filed in PubChem.
Shown are actives, neighbours in structure and some others; about 3.5% of the full set was active somewhere.
GPR151 ag: activators of human GPR151. Q8TDV0. PathHunter beta-arrestin GPR151 cells, luminescence. activation, % at 11.2 µM. hit rate 1% among 650,000. AID 1508602; in the data active = activation above about 4.9%
Target sequence (Q8TDV0 whole entry, looked up): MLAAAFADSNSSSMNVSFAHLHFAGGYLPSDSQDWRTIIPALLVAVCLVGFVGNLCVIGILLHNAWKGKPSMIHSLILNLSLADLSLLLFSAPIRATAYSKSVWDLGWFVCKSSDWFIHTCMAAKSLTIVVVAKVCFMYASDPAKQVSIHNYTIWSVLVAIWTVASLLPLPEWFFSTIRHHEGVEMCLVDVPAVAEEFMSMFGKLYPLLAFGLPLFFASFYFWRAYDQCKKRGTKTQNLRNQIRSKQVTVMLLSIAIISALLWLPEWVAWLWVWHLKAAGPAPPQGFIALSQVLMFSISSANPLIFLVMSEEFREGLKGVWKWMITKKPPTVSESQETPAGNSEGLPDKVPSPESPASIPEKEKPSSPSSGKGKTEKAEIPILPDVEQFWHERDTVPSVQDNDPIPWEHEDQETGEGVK
FBW7 activator: activators of human E3 ligase FBW7. Q969H0. AlphaScreen FBW7–phospho-cyclin E peptide binding, activator screen. normalized activity (activation), % at 26.1 µM. hit rate 0.13% among 650,000. AID 1259310; in the data active = normalized activity above about 1.9%;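 note: purified mutant Fbw7 with reduced substrate affinity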
MITF primary: human MITF inhibition, primary screen. hit rate 0.91% among 650,000. inhibition, % at 2.6 µM. AID 1259374. AlphaScreen MITF homodimerization, bead proximity signal; in the data active = inhibition above about 50%
TEAD-YAP inh: TEAD-YAP interaction inhibition. AID 1259422. hit rate 1.4% among 640,000. inhibition, % at 9.12 µM. HEK-TIYL cells, TEAD-Gal4/YAP UAS-luciferase luminescence; in the data active = inhibition above about 32%
Of the large screens only hits and unclear results are named; the others gave an inactive call; ! = not active in a repeat.

CCN1CCN(CCOc2ccc(C(=O)c3ccccc3)cc2)CC1	none
CC1CC(C)(C)Nc2ccc(OC(=O)c3ccccc3)cc21 (stereo not given)	TEAD-YAP inh 44
COc1ccc(-c2n[nH]c(=S)n2-c2cc(OC)ccc2OC)cc1	none
O=C(O)COc1ccc(NC(=O)CN2C(=O)c3ccc([N+](=O)[O-])cc3C2=O)cc1	none
CCOc1ccc(CN(C)CC(=O)Nc2ccccc2C(=O)Nc2ccccc2)cc1	none
COc1ccc(-c2nc3ncnc(Nc4ccc(NC(C)=O)cc4)c3[nH]2)cn1	none
Cc1[nH]ncc1-c1ccc(NC(=O)C2COc3ccccc3C2)cc1 (stereo not given)	TEAD-YAP inh 41
COc1cc2c(cc1/C=C1/C(C)=C(C#N)c3nc(N)c(C#N)c(C)c31)OCO2	none
Cc1ccccc1C(=O)Nc1ccc(OC(=O)c2ccccc2C)cc1	TEAD-YAP inh 64
CC1=C(C(=O)OC2CCCCC2)C(c2ccc(F)cc2)C2=C(CC(c3ccccc3)CC2=O)N1 (stereo not given)	FBW7 activator 1.9
COc1cccc(S(=O)(=O)NCc2ccccn2)c1	none
Cc1nc2ccccc2n1CC(O)COc1ccc2ccccc2c1Br (stereo not given)	TEAD-YAP inh 45
COc1ccc2c(Cn3cnc4cc([N+](=O)[O-])ccc4c3=O)cc(=O)oc2c1	TEAD-YAP inh 64.3
COc1cc(OC)cc(C(=O)N2CCN(Cc3cccc(Br)c3)CC2)c1	none
ClCc1nc2cc3ccccc3cc2[nH]1	TEAD-YAP inh 40
NCCOc1ccc(C(=O)Nc2ccc3[nH]ncc3c2)cn1	TEAD-YAP inh 54.1
COc1ccc2[nH]c(=O)c(CN(CC3CCCO3)S(=O)(=O)c3ccccc3F)cc2c1 (stereo not given)	TEAD-YAP inh 33.8
COc1ccc(Br)cc1/C=C/C(=O)c1cccc(NC(C)=O)c1	TEAD-YAP inh 75
COc1ccc(N(/C=C2\Sc3ccccc3C2=O)C(=O)c2ccc(C)cc2)cc1	TEAD-YAP inh 41
O=C(/C=C/c1ccc(Cl)cc1Cl)Nc1cnc2ccccc2c1	none
O=C(OCc1cc(=O)n2c(n1)sc1ccccc12)C12CC3CC(CC(O)(C3)C1)C2	TEAD-YAP inh 75
CC(=O)Oc1cccc2ccc(/C=C/c3cccc(F)c3)nc12	TEAD-YAP inh 40
COc1ccc(C(=O)NNc2cc(C)nc3c(C)cccc23)cc1	none
N#CC1=C(N)OC2=C(C(=O)CCC2)C1c1cc2c(cc1[N+](=O)[O-])OCO2 (stereo not given)	none
CS(=O)(=O)c1ccc2nc(NC(=O)c3cc(Cl)ccc3[N+](=O)[O-])sc2c1	TEAD-YAP inh 39.9
CSc1ccccc1N=CC1=C(O)CC(c2ccccc2)CC1=O (stereo not given)	none
CCC(C)n1c(SCc2ccccc2Cl)nc2ccsc2c1=O (stereo not given)	TEAD-YAP inh 51.1
CC(=O)N1CCc2c(sc(NC(=O)c3cc(Cl)sc3Cl)c2C#N)C1	none
CCN(CCO)C(=O)c1cnn(-c2nccc(-c3cc(C)sc3C)n2)c1COC	none
CCc1ccc(NC(=O)COC(=O)c2cc(=O)c3cc(F)ccc3o2)cc1	FBW7 activator 2.8
Cc1c(C)n2c(SCC(=O)Nc3nccs3)nnc2[nH]c1=O	none
COc1ccc(C(=O)Nc2cccc(OC(=O)c3ccc(C)c(S(=O)(=O)N4CCOCC4)c3)c2)cc1	TEAD-YAP inh 66
CC(C)Cc1nnc(NC(=O)CC(C)(C)C)s1	FBW7 activator 2.1
CCOC(=O)C1=CN(Cc2ccc(OC)cc2)C=C(C(=O)OCC)C1c1ccccc1OCc1ccccc1	FBW7 activator 2.2
COc1ccc(OC)c(/C=C(\NC(=O)c2ccccc2)C(=O)N/N=C/c2cccc(O)c2)c1	FBW7 activator 2.5
COc1ccc(N2CCN(Cc3cc(OC)c(O)c([N+](=O)[O-])c3)CC2)cc1	MITF primary 72
CCN1CCN(c2ncn(-c3ccc(Nc4nccc(-c5cc(C#N)cc(N6CCOCC6)c5)n4)cc3)n2)CC1	none
CCCN(CCC)C(=O)Cc1ccc(OC)cc1	none
Cc1cc2cc(CN(CCCO)C(=O)Nc3ccc(F)cc3)c(=O)[nH]c2cc1C	none
CCCc1c(O)nc(SCCN(CC)CC)n(C(=O)c2ccccc2Cl)c1=O	none
Cc1ccc(CNC(=O)CSc2nc(NCC3CCCO3)c3ccccc3n2)cc1 (stereo not given)	none
CCOc1cc(/C=N/N=C2/NC(=O)CS2)ccc1OC(=O)c1ccc(OC)cc1	none
COc1ccc(-c2cc3nc(C)c(C)c(Cl)n3n2)cc1	none
O=C1COc2cc(-c3c(N4CCCC4)c(=O)c3=O)ccc2N1	none
O=C(COC(=O)c1cc(O)c(O)c(O)c1)Nc1ccc(F)cc1	MITF primary 68
O=C(NCCOc1ccccc1)c1ccc2nc(N3CCOCC3)sc2c1	GPR151 ag 5.8
Cc1c(C(=O)NC(=S)Nc2cccc(C(=O)O)c2)cccc1[N+](=O)[O-]	none
O=C(/C=C/Nc1ccccc1I)c1ccccn1	TEAD-YAP inh 80
CNC(=O)/C(C#N)=C/c1c(Oc2cccc(C)c2C)nc2c(C)cccn2c1=O	TEAD-YAP inh 35
O=C(NCc1ccc(C(F)(F)F)nc1)c1ccc2cncc(-c3ccccc3)c2n1	TEAD-YAP inh 49
CCOC(=O)C1=CN(c2cc(C)cc(C)c2)C=C(C(=O)OCC)C1c1ccc(OC)c(OC)c1	none
CC(C)(C)c1ccc(-c2ncc3ccccn23)cc1	TEAD-YAP inh 71.6
CCn1c(N2CCC(C(=O)NCCO)CC2)nc2ccccc21	none
CC(C)(C)C1CCc2c(sc(NC(=O)c3cc(-c4ccccc4)nc4ccccc34)c2C(N)=O)C1 (stereo not given)	none
Oc1ccc(Nc2nc3nonc3nc2Nc2cccc(Br)c2)cc1	TEAD-YAP inh 45
COc1ccc(OC)c(NC(=O)c2cc(Cl)ccc2Cl)c1	none
CCCCN(CC)S(=O)(=O)c1cc(C(=O)Nc2ccc(Oc3ccccc3)cc2)ccc1F	TEAD-YAP inh 59.9
O=C(Cn1cccc1)NCc1ccc(F)cc1	none
CCC(c1ccccc1)c1nnc(NC(=O)c2cccs2)s1 (stereo not given)	none
COC(=O)C1=C(C)NC2=C(C(=O)CC(c3ccccc3)C2)C1c1ccccc1OC (stereo not given)	none
Cc1cncc2cccc(S(=O)(=O)N3CCCN(C(=O)CN)C[C@@H]3C)c12	TEAD-YAP inh 36
COc1cccc(/C=N/NC(=O)c2ccc(NC(=O)c3ccc(F)cc3)cc2)c1O	TEAD-YAP inh 97
CCN1/C(=C/C(C)=O)Sc2ccc(OC)cc21	TEAD-YAP inh 32.4!
O=C(Nc1ccc2ccccc2c1)c1cc2ccccc2o1	none
Cc1ccc(NC(=O)C2C3C=CC4(O3)C2C(=O)N(C(C)c2ccccc2)C4C(=O)NC2CCCCC2)cc1C (stereo not given)	none
COc1ccc2cc(-c3nc4ccccc4[nH]3)c(=Nc3cccc(C(F)(F)F)c3)oc2c1	TEAD-YAP inh 72
CC(C)C(=O)N1CCCC(c2nnc(-c3ccccc3F)s2)C1 (stereo not given)	TEAD-YAP inh 92.6
Cc1[nH]nc2ccc(Nc3nccc(-c4cncc(N5CCOCC5)c4)n3)cc12	TEAD-YAP inh 77
CC(=O)N(/C=C1\Sc2ccccc2C1=O)c1ccc(C)c(C)c1	TEAD-YAP inh 86
Cc1ccc(C(=O)Nc2cccc(OC(=O)c3cccc(S(=O)(=O)N4CCC(C)CC4)c3)c2)cc1	TEAD-YAP inh 68
COc1ccc(C2CNC(=O)C2)cc1OC1CCCC1 (stereo not given)	TEAD-YAP inh 33!
